FUS suppressor – FUS proteinopathy suppression in yeast; S. cerevisiae FUS-expressing, growth rescue, OD600, 24 h; Potency, µM (top dose mostly 76.6 µM), actives largely listed as activators; 0.24% of 390,000 active; AID 1347120;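 also: plate controls were DMSO vehicle for no effect and reference control for full effect; nearly all actives have a fitted effect of over 55% in size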
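Yeast expressing FUS under galactose induction, OD 0.005 in 2% galactose medium; compounds in a dilution series, 24 h at 30C. Growth rescue by absorbance at 600 nm; CP55940 positive control, DMSO negative.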
TDP-43 yeast inh – inhibitors of TDP-43 toxicity in yeast. 1.8% of 410,000 active. Potency, µM (highest dose often 46.1 µM), for inactives: at the highest dose growth rescue (activation), most hits filed as activators. TDP-43 expressing yeast growth rescue, BacTiter-Glo, 24 h. AID 652104; also: % of control where 0% means no effect; nearly all actives have a fitted effect of over 50% in size
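Growth rescue of TDP-43-toxic yeast measured as ATP luminescence (BacTiter-Glo). Cells grown to mid-log in raffinose, induced in galactose at OD600=0.02, exposed to compound 24 hr at 30 deg C.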
Abeta yeast res – compounds reversing amyloid beta toxicity in yeast; yeast expressing A-beta42, growth rescue, OD600, 48 h; response scale: 0% DMSO, 100% iron-clioquinol control; 0.063% of 410,000 active; Potency, µM (series often up to 46.1 µM), actives largely listed as activators; also: nearly all actives have a fitted effect of over 55% in size
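Yeast growth medium received pinned compounds, then yeast cells expressing toxic A-beta were added; plates incubated at 30 C for 48 hr. Growth read as absorbance at 600 nm, normalized to DMSO and equimolar FeCl3 plus clioquinol controls.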
aSyn yeast inh – rescues yeast growth from alpha-synuclein toxicity | 0.14% of 370,000 active | Yeast expressing alpha-synuclein, growth rescue, BacTiter-Glo, 24 h | Potency, µM (top dose mostly 46.1 µM), for inactives: at the top dose growth rescue (activation), usual class: activators; also: % of control where 0% means no effect; nearly all actives have a fitted effect of over 65% in size
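Galactose-induced alpha-syn yeast (OD600=0.02, raffinose-pregrown) + pinned cpd, 24 hr, 30 deg C; growth by BacTiter-Glo luminescence. Growth restoration scores as activation.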
* marks the source's active call; other numbers are inactive results; i = inactive; ? = inconclusive; · = not tested or not shown; [ ] = dose if it differs, or a comment. Sampled rows, rich in hits. Any-hit rate of the full collection: about 2.1%. Calls follow the shape of the dose curve; as a rule, active = well fitted curve in the direction sought with a large enough effect; inconclusive = small, poorly fitted or top-dose-only effect, or another doubt; inactive = no such curve, though single readings can be large; an effect the other way counts as inactive or inconclusive. Potency is read from the fitted curve at half-maximal effect.

SMILES	FUS suppressor	TDP-43 yeast inh	Abeta yeast res	aSyn yeast inh
N/C(=N\C(=S)Nc1ccccc1)c1ccccc1	i	?	?	-11%
Cc1ccc(Cl)cc1Nc1nc(-c2cccnc2)cs1	i	13µM*	i	3%
CCSc1ncc(Cl)c(C(=O)N2CCN(c3ccccc3OC)CC2)n1	i	35µM*	i	·
Cn1cc(-c2ccc3c(c2)OCO3)c2ccccc21	i	25µM*	i	2%
COc1ccc(Cl)cc1C1=CC(=O)C[C@H](c2ccc(F)cc2)C1	i	13µM*	i	2%
CCCc1c(C(=O)OCC)[nH]c2c1C(=O)CCC2	i	?	i	-5%
Cc1ccc(-c2nc3scc(CCNC(=O)c4cccc(Br)c4)n3n2)cc1	i	11µM*	i	·
CN(C)c1ccc(/C=C/c2c([N+](=O)[O-])c(=O)n(C)c(=O)n2C)cc1	i	3%	i	-7%
CCC(C)(C)C(=O)O[C@H]1C[C@@H](C)C=C2C=C[C@H](C)[C@H](CC[C@@H]3C[C@@H](O)CC(=O)O3)[C@H]21	i	14µM*	i	16%
CC(C)c1ccc(S(=O)(=O)NCc2ccc3c(c2)OCO3)cc1	i	11µM*	i	15%
COCCC(=O)N1CCC(Oc2ccc(C(=O)N3CCCCCC3)cc2)CC1	i	9%	i	7%
O=C(N/N=C/c1ccncc1)c1ccccc1OCc1ccc(Br)cc1	i	32µM*	i	26%
C=CCNc1nc2cc(-c3ccccc3C)sc2c(=O)n1C	i	35µM*	i	6%
O=C(NCc1ccccc1)C1Cc2c(-c3ccc4c(c3)OCO4)ccnc2O1 (stereo unspecified)	i	35µM*	i	3%
O=C(Nc1ccsc1C(=O)NC1CC1)c1ccccc1	i	13µM*	i	-11%
CCOc1ccccc1NS(=O)(=O)c1ccc(Br)s1	i	-18%	i	14µM*
CC(=O)O[C@H]1CC[C@@]2(C)C(CCC3C2CC[C@]2(C)OC(=O)CCC32)C1 (stereo partly specified)	i	35µM*	i	19%
CCCS(=O)(=O)N1CCN(C2CCC(C)CC2)CC1 (stereo unspecified)	i	12%	i	-7%
Fc1ccc(Cn2nnnc2C(c2ccc(Cl)cc2)N2CCSCC2)cc1 (stereo unspecified)	i	35µM*	i	10%
CCCN(C(=O)c1ccco1)c1nnc(-c2ccccc2C)s1	i	13µM*	i	-18%
CCOc1ccc(N(CC(=O)Nc2cccnc2)S(C)(=O)=O)cc1	i	1%	i	-11%
Cc1ccc(-c2c(C(=O)N(C)Cc3ccccc3)oc(=O)c3ccccc23)cc1	?	13µM*	i	0%
COCCCn1c(=N)c(C(=O)NCC2CCCO2)cc2c(=O)n3cccc(C)c3nc21 (stereo unspecified)	·	-8%	i	-6%
Cc1ccc(C(=O)/C=C/c2ccc(-c3ccc(C)cc3)o2)cc1	14µM*	-25%	i	23%
Cc1nc([N+](=O)[O-])c(Br)n1CC(=O)c1ccccc1	i	16%	i[9.22 µM]	14%
SMILES	FUS suppressor	TDP-43 yeast inh	Abeta yeast res	aSyn yeast inh
CC(C(=O)O)(C1CCCCC1)C1(O)CCCCC1 (stereo unspecified)	i	?	i	0%
Cc1cc2nc3c(nc2cc1C)C1(C(=O)O)CCC3(C)C1(C)C (stereo unspecified)	i	20µM*	i	11%
CCN(CC)C(=O)c1sc2c(c1C)c(=O)n(-c1ccc(OC)cc1OC)c(=O)n2CC(=O)c1ccc(Cl)cc1	20µM*	6%	i	·
COC(=O)c1ccc(OCC(=O)c2ccccc2OC)cc1	i	11µM*	i	0%
CCN1CCN(CCNC(=O)c2ccc3c(c2)N(Cc2cccc(Cl)c2)C(=O)c2ccccc2S3=O)CC1 (stereo unspecified)	i	-11%	i	-2%
CC(Oc1cccnc1[N+](=O)[O-])C(=O)Nc1ccc(F)cc1 (stereo unspecified)	i	?	i	0%
CCc1ccc(-n2c(=O)c3cccnc3n2CC(=O)NCc2ccccc2)cc1	i	3%	i	·
O=C(C1COc2ccccc2O1)N1CCOCC1 (stereo unspecified)	?	-19%	i	-3%
COc1ccc(C)cc1S(=O)(=O)N1CCC(C)CC1	i	19%	i	7%
CC(=O)O/N=C(\N)c1cnn2c(C(F)(F)F)cc(C(F)(F)F)nc12	i	-9%	i	-5%
COc1ccc(-c2csc(Nc3cccc(C)n3)n2)cc1	i	18µM*	i	-27%
Cc1cc(Nc2ccc(Br)cc2)n2nc(-c3ccccc3C)nc2n1	i	14µM*	i	·
Cc1ccc(-c2cc(-c3n[nH]c(=S)o3)c3ccccc3n2)cc1	i	?	i	-14%
C/C(=C\C(=S)Nc1ccccc1)Nc1ccc2ccccc2c1	i	13µM*	i	-2%
N=C1SCC(=O)N1c1ncc(Cc2ccc(F)cc2)s1	i	10µM*	?	10%
CCN(CC)c1ccc(/C=C(\C#N)c2ccccn2)cc1	i	16µM*	i	-4%
Cc1ccccc1CS(=O)(=O)c1ncc(Cl)c(C(=O)Nc2ccc(F)cc2)n1	i	11µM*	i	-1%
CN(C)C(=S)NC(=NCc1ccc([N+](=O)[O-])cc1)c1ccccc1	i	-16%	i	-1%
Cc1cc(C)nc(/N=c2/ssnc2Cl)c1	·	2.8µM*	i	-65%
Cc1ccc(S(=O)(=O)c2ccc([N+](=O)[O-])cn2)cc1	i	?	i	-75%
COc1ccccc1N1CCN(C(=O)c2ccc(-c3ccc(Cl)cc3)o2)CC1	?	16µM*	i	3%
N#Cc1c(-c2ccccc2)cc(C2CC2)nc1N	i	13µM*	i	0%
COc1ccc(C(C)=O)cc1COC(=O)c1c(C)noc1C	i	16µM*	i	10%
CCCc1cc(=O)[nH]c(SCC(=O)N2CCCCCC2)n1	i	-11%	i	-6%
C[C@@H](c1ccccc1)N1C[C@@H](COCc2ccccc2)Oc2cc(N3CC[C@H](O)C3)ccc2S1(=O)=O	?	?	i	2%
SMILES	FUS suppressor	TDP-43 yeast inh	Abeta yeast res	aSyn yeast inh
Cc1ccc(S(=O)(=O)N2CCOCC2)cc1C(=O)N(C)CCOc1ccc(Cl)cc1	i	-14%	i	-3%
CC(C)c1nnc2n1N=C(c1ccc(Cl)cc1)CS2	i	20µM*	i	0%
O=C(c1ccc(Cl)c(Cl)c1)N1CCC(=O)N(C(COCc2cccc(Cl)c2)Cc2ccccc2)CC1 (stereo unspecified)	?	1%	i	?
Cc1ccc(S(=O)(=O)N(C)C)cc1NC(=O)COC(=O)C1(c2ccccc2)CC1	i	13%	i	7%
COc1ccccc1CNc1nc(-c2ccco2)nn1C(=O)c1cc(OC)c(OC)c(OC)c1	i	10%	i	·
C/C(=N\NC(=O)c1cc(-c2ccncc2)nc2ccccc12)c1ccc(N2CCOCC2)cc1	i	-3%	i	0%
COc1ccccc1N1CCN(C(=O)COc2ccc(Cl)cc2Br)CC1	i	14µM*	i	28µM*
CC(=O)OC1CCC2(C)C(CCC3C4CC=C(C(C)=O)C4(C)OC(=O)CC32)C1 (stereo unspecified)	i	-85%	i	-19%
